Assay results as given in ChEMBL document CHEMBL4513216, “Probing the Open Global Health Chemical Diversity Library for Multistage-Active Starting Points for Next-Generation Antimalarials” (ACS Infect Dis, 2020).
Among all 68,000 compounds or so, about 2,700 (4%) showed an effect of 50% or more. Many of the other results were omitted from the sample, so strong results are more common in it than they were.

Each compound was assayed on Plasmodium berghei (assay: Screen against P. berghei liver stage (PbLuc), transformed with Luciferase, at 2uM). Conditions: tested at 2 uM.
Assay type: functional, HepG2
For O=C(NCC1(Sc2ccccc2)CC1)c1ccc(=O)[nH]n1, the INHIBITION was -5.26%. CC(C)S(=O)(=O)N1CCN(C(=O)c2cnn(C)c2Cl)CC1 showed an INHIBITION of 12.98%. In the case of C1CCC(CNC2CCSCC2)(N2CCOCC2)CC1, the INHIBITION is reported as 60.13%. Cn1cccc1CN1CCC2(CC1)CN(c1ccccc1)C(=O)CO2 gave an INHIBITION of 40.64%. Work on CCNC(=O)[C@@H]1CCCN1[C@@H](C(=O)NC)C1CC1 yielded an INHIBITION of 54.01%. Work on CC(C)(N)c1cn(C2CCN(C(=O)CCC3CCCCC3)CC2)nn1 yielded an INHIBITION of 20.08%. CC(NC(=O)COc1ccccc1I)C1CC1 (stereo not given) gave an INHIBITION of -3.87%. With Cn1ccnc1CN1CCC2(CC(=O)N(c3ccccn3)C2)C1 (stereo not given) the INHIBITION was 44.46%. CCc1n[nH]c(C2CN(C(=O)c3ncoc3CC)CCO2)n1 (stereo not given) gave an INHIBITION of -15.34%. For CCc1cnc(C)nc1N(C)CCCc1cnn(C)c1, the INHIBITION was -32.88%. Work on CC(=O)c1cc(CC(=O)N2CCN(CCOc3ccccc3)CC2)cs1 yielded an INHIBITION of -18.33%. For O=C(c1cncs1)N1CCOCC(Cc2ccccn2)C1 (stereo not given), the INHIBITION was -11.3%. Compound O=C(CCNCc1cccc2c1OCCCO2)NC1CCCC1 has an INHIBITION of -42.54%. In the case of O=C(NC1CCCC1)c1ccc(C2CCCNC2)nc1 (stereo not given), the INHIBITION is reported as 12%. In the case of Cn1cc(CN2CC[C@@H]3O[C@H](C(=O)N4CCOCC4)C[C@@H]32)cn1, the INHIBITION is reported as 86.68%. For COCCN(C)C[C@@H]1CN(C(=O)c2cccc(C(F)(F)F)c2)C[C@@H]1CO, the INHIBITION was -20.58%. CN(CCC#N)C(=O)CN(C1CC1)C1CCc2ccccc21 (stereo not given) gave an INHIBITION of 63.73%. In the case of Cc1nc(N2CCCC2)nc2c1CCN(C(=O)NC(C)C)CC2, the INHIBITION is reported as -4.2%. Work on CC1CCCN(C(=O)CNC(=O)c2ccoc2)C1 (stereo not given) yielded an INHIBITION of -13.92%. O=C(Cc1cnccn1)N1C[C@@H]2CC[C@H]1CN(Cc1cscn1)C2 gave an INHIBITION of -41.49%. In the case of Cc1nccn1-c1ccc(C(C)NCc2cccn2C)cc1 (stereo not given), the INHIBITION is reported as -28.15%. O=C(c1ccc2c(c1)OCO2)N1CCC[C@]2(C[C@H](OCC3CC3)CO2)C1 was tested, and the INHIBITION was 10.43%. CSC1(CNC(=O)N(C)Cc2sccc2C)CCOCC1 showed an INHIBITION of 57.16%. With CCCS(=O)(=O)N1C[C@@H]2C[C@H](C(=O)N3CCCC3)[C@H](C1)O2 the INHIBITION was 22.71%. Work on O=C(c1cscn1)N1CCC2(CN(Cc3ccoc3)C2)C1 yielded an INHIBITION of 46.87%. CN1CCN(c2ncnc3c2CCN(C(=O)c2cccn2C)CC3)CC1 showed an INHIBITION of -4.99%. For CCN1CC2(CC1=O)CN(C(C)=O)CCN(C(=O)NC)C2 (stereo not given), the INHIBITION was -17.59%. With CCNC(=O)NC1CCCN(c2ccc(C)cc2)C1=O (stereo not given) the INHIBITION was 10.63%. Compound Cc1n[nH]c(C2CN(CC(=O)NCCC3=CCCCC3)CCO2)n1 (stereo not given) has an INHIBITION of 1.27%. Work on O=C(CN1CCCC(c2ncc[nH]2)C1)NCCCN1CCCCCC1=O (stereo not given) yielded an INHIBITION of -21.61%. In the case of O=C([C@H]1C[C@@H]2CCN(C3CCOCC3)C[C@H]2O1)N1CCCC1, the INHIBITION is reported as 18.65%. CCc1nc(CN2CCCN(C(=O)c3cnc(C)cn3)CC2)cs1 gave an INHIBITION of -12.19%. CC(NC1CCCC1)c1ccccc1-n1cccn1 (stereo not given) was tested, and the INHIBITION was 21.28%. CSc1ccc(C(=O)C2CCCN(C(=O)CCn3cnnn3)C2)cc1 (stereo not given) was tested, and the INHIBITION was 35.13%. With O=S(=O)(Cc1ccccc1)NCC1CCCN(Cc2cccs2)C1 (stereo not given) the INHIBITION was 64.35%. CCN(C(=O)CSc1ccc(C(F)(F)F)cn1)C1CC1 was tested, and the INHIBITION was -69.56%. For O=C(NCC1CCCN1CCc1ccccc1)NCC1(O)CCC1 (stereo not given), the INHIBITION was 57.34%. Compound COC(=O)c1cccc(C(=O)N2CCN(c3cc(Cl)ccc3C)CC2)n1 has an INHIBITION of 18.76%. CN(Cc1ccc([S+](C)[O-])cc1)c1ccc(Br)cn1 (stereo not given) gave an INHIBITION of 67.28%. Work on COc1cccc2c1OCC(C(=O)NCCCn1nc(C)c(Cl)c1C)C2 (stereo not given) yielded an INHIBITION of 50.59%. Fc1cccc(CN2CCOCC3(CCN(C4CCOCC4)C3)C2)c1 (stereo not given) gave an INHIBITION of 30.29%. Cc1cnn(CC2CCCN2Cc2nc3ccccc3n2C)c1 (stereo not given) was tested, and the INHIBITION was 9.9%. In the case of Nc1nccc(N2CCNC(C(=O)NCc3ccccn3)C2)n1 (stereo not given), the INHIBITION is reported as 50.94%. In the case of CN1CCC(N(C)C[C@H]2CC[C@@H](Cc3ccc4occc4c3)O2)CC1, the INHIBITION is reported as -10.59%. CCCc1cc(CN(C)C2CCSCC2)n[nH]1 showed an INHIBITION of 36.28%. Work on Cc1cnc2c(S(=O)(=O)NCC3CCOC3)cccc2c1 (stereo not given) yielded an INHIBITION of 1.61%. Work on Fc1cccc2[nH]c(CN3CCc4cncnc4C3)nc12 yielded an INHIBITION of 7.24%. Work on Cc1ccc(C(=O)NCCCNS(C)(=O)=O)cc1-n1cccc1 yielded an INHIBITION of 54.49%. Compound CC(C)N1CC[C@H]2[C@H](C[C@@H](Cn3cncn3)N2c2nccs2)C1 has an INHIBITION of 27.61%. Compound FC(F)(F)c1ccc2nc([C@H]3CCN(C4CCC4)C3)[nH]c2c1 has an INHIBITION of 2.22%. Compound CS(=O)(=O)N1CCO[C@@H]2CCN(C(=O)c3cccs3)CC[C@H]21 has an INHIBITION of 51.36%. Compound Nc1ncc(-c2ccc(C(F)(F)F)cc2)c(C2CCCNC2)n1 (stereo not given) has an INHIBITION of -10.58%. Compound O=C(NCc1ccco1)[C@H]1C[C@H]2OCC[C@H]2N(C(=O)c2ccnnc2)C1 has an INHIBITION of -14.65%. Cc1cc(NC(=O)CNC2CCc3ncnn3C2)no1 (stereo not given) gave an INHIBITION of 8.42%. For Cn1ncc2c(=O)[nH]c(CN3CCCC3CC(C)(C)C)nc21 (stereo not given), the INHIBITION was 70.27%. CC(=O)Nc1ccc(C(=O)N(C)Cc2cccc(F)c2)s1 gave an INHIBITION of 45.05%. In the case of CO[C@H]1CCN(Cc2ccccn2)[C@@H]2CN(Cc3ccco3)C[C@H]12, the INHIBITION is reported as 23.7%. Cc1cccc(N2CCC3(CCCN(C(=O)c4cccnc4)C3)C2)n1 (stereo not given) gave an INHIBITION of -37.2%. Cc1ccc(SCCCNC(=O)c2cn(C3CCC(N)CC3)nn2)cc1 (stereo not given) showed an INHIBITION of 18.63%. In the case of COc1ccc(OC)c2c(C)cc(N(C)Cc3cc(C)on3)nc12, the INHIBITION is reported as 38.87%. COCCN(C)C(C(=O)O)c1ccc2ccccc2c1 (stereo not given) was tested, and the INHIBITION was 10.75%. O=C(NCCNc1ncccn1)c1ccc(Br)cc1 was tested, and the INHIBITION was -68.24%. Work on CN(C)c1cc(C2CCCN(S(=O)(=O)c3cn(C)cn3)C2)ccn1 (stereo not given) yielded an INHIBITION of 36.15%. Work on Cc1nc2n(n1)CC(NCC(=O)Nc1cc(C)on1)CC2 (stereo not given) yielded an INHIBITION of -2.87%. With O=C(CCC1CCCO1)NCc1ccc(Br)cc1F (stereo not given) the INHIBITION was 1.52%. Compound CN(CC(=O)N1CCC(Oc2ccccc2)CC1)c1cnccn1 has an INHIBITION of 33.16%. Compound CCOCC1c2c(cnn2CC2CC2)CCN1Cc1nccs1 (stereo not given) has an INHIBITION of 26.64%. Cc1ccc(-c2nc(CN3CCc4nn(C)c(=O)cc4C3)co2)cc1 was tested, and the INHIBITION was 62.46%. COc1ccccc1C1CCN(c2ccc3cc[nH]c3n2)CC1 showed an INHIBITION of 76.27%. For NC(=O)C1CCN(CCCNC(=O)Nc2nccs2)CC1, the INHIBITION was 28.14%. With Cc1cccc(C(=O)NCc2ccc(CS(N)(=O)=O)cc2)n1 the INHIBITION was -45.83%. C[C@]1(O)CCN(Cc2ncccc2F)C[C@@H]1Oc1cccc(F)c1 was tested, and the INHIBITION was 14.47%. Compound O=C(NC1CCC1)C1CCC2(CN(C(=O)c3ccco3)C2)O1 (stereo not given) has an INHIBITION of -160.99%. For CC(C)(C)c1nnc(NCC(=O)N2CCc3sccc3C2)s1, the INHIBITION was 33.83%. Work on c1csc(-c2nc(CN3CCOC(Cn4cccn4)C3)co2)c1 (stereo not given) yielded an INHIBITION of -25.44%. Work on CC(C)C(=O)N1CCC2(CCCN(CCOc3ccccc3)C2)C1 (stereo not given) yielded an INHIBITION of 21.89%. With CC(C)c1nc(C2CCCN2c2cnc3ccccc3n2)no1 (stereo not given) the INHIBITION was 1.41%. Work on CCCOc1cc(C)ccc1NC(=O)NCCC(=O)N(C)C yielded an INHIBITION of -36.17%. CC(CC(=O)NCCCn1cccn1)c1cccnc1 (stereo not given) showed an INHIBITION of 74.51%. Work on CC(C)c1nn(C)c(N(C)C)c1CNCC(O)c1ccccc1 (stereo not given) yielded an INHIBITION of 35.65%. CC[C@@H]1N(Cc2ccc(F)cc2)CCC[C@]12CCC(=O)N2CCOC was tested, and the INHIBITION was 1.78%. Cc1noc(CNc2cccc(C(=O)N3CCCC(O)C3)c2)n1 (stereo not given) gave an INHIBITION of 60.9%. In the case of NC(=O)CN1CCC(C(=O)NCCn2cc(Cl)cn2)CC1, the INHIBITION is reported as -10.84%. O=C(NC[C@H]1OC[C@@H](NC(=O)c2ccccc2)[C@@H]1O)c1ccncc1 gave an INHIBITION of 25.94%. Compound Cc1nn(C)c(N2CCOCC2)c1CNCc1ccc2c(c1)OCO2 has an INHIBITION of 18.01%. Compound CCc1nnc2n1CCN(Cc1ncc(-c3ccc(F)cc3)o1)C2 has an INHIBITION of 1.6%. O=C(c1ccc(-n2cccn2)cc1Cl)N1CCCC(O)(CO)C1 (stereo not given) was tested, and the INHIBITION was 21.36%. Compound CCc1[nH]c2c(CNC(=O)C3CCS(=O)(=O)CC3)cc(C)cc2c1C has an INHIBITION of 13.65%. Compound Clc1cc(N2CCC(N3CCCC3)CC2)nc2[nH]ccc12 has an INHIBITION of 25.13%. Compound COc1cccc2ccc(CN3CCN(c4ncccn4)CC3)nc12 has an INHIBITION of 38.8%. For CN(Cc1ccccc1)C(=O)c1nc(S(C)(=O)=O)n2ccccc12, the INHIBITION was 3.9%. Work on O=C(Nc1c(N2CCCC2)cccc1N1CCCC1)c1ccccn1 yielded an INHIBITION of 32.26%. CCn1cc(CNCC(c2ccc(C)s2)N2CCOCC2)cn1 (stereo not given) showed an INHIBITION of 8.33%. C=c1ccoc1=C1NN=C(CNC2CCCN(c3cccnn3)C2)O1 (stereo not given) was tested, and the INHIBITION was 7.01%. In the case of COc1cccc(CNc2c(C)cnc3c2c(=O)n(C)c(=O)n3C)c1, the INHIBITION is reported as -9.49%. With CCN(CC1CCOC1)C(=O)NCc1nnc2n1CCCCC2 (stereo not given) the INHIBITION was 7.24%. For Cc1nc(CN(C)C(=O)c2cccc(CC3CCNCC3)c2)no1, the INHIBITION was 24.36%. COc1cc(C(=O)NC(C)C)nc2c(C)cc(F)cc12 showed an INHIBITION of 35.91%. Cc1nn(C)c(C)c1NC(=O)Nc1cccnc1N1CCCC1 was tested, and the INHIBITION was 15.28%. Compound CC1CCN(C(=O)[C@@H]2CC[C@@H]3[C@@H](CCN3c3ncc(F)cn3)O2)CC1 has an INHIBITION of 3.63%. For CC1=Nc2c(c(=O)[nH]n2C(C)C)C(c2cccs2)S1 (stereo not given), the INHIBITION was 63.91%. COc1ccc(C)cc1CN(C)CCCNS(C)(=O)=O showed an INHIBITION of -81.99%. Work on COc1ccc(C)cc1CN1CCCC1c1noc(C2CC2)n1 (stereo not given) yielded an INHIBITION of -14.17%. Compound OC(CNCc1ccccc1C(F)(F)F)c1ccccc1 (stereo not given) has an INHIBITION of -2.86%. With CCOCCC(=O)Nc1cccc(Cl)c1C(N)=O the INHIBITION was 56.89%.
